Measurements from PubChem BioAssay (NCI).
This is part of a sample that, as a whole, favours compounds with a hit. Of some 83,000 tested, about 20% had one in any assay.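 Growth was measured after 48 h exposure to one concentration of compound in 96-well plates. Values under 10 count as active.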 Calls of active or inactive are those of the source.

Columns and labels:
Assay in all cases: NCI-60 one-dose screen, 48 h (100 = growth as untreated, 0 = no growth, -100 = all killed)
Conditions in all cases: 10 µM unless noted
[1] = tested on: DU-145 prostate
[2] = tested on: K-562 leukemia
[3] = tested on: MALME-3M melanoma
[4] = tested on: MDA-MB-231 breast
[5] = tested on: RXF 393 renal
[6] = tested on: SF-268 CNS
[7] = tested on: SF-295 CNS
[8] = tested on: SF-539 CNS
[9] = tested on: UACC-257 melanoma
[10] = tested on: M14 melanoma
[11] = tested on: HCT-15 colon
[12] = tested on: HT29 colon
[13] = tested on: SNB-75 CNS
[14] = tested on: SNB-19 CNS
[15] = tested on: U251 CNS
[16] = tested on: PC-3 prostate
[17] = tested on: SK-MEL-5 melanoma
[18] = tested on: UACC-62 melanoma
[19] = tested on: LOX IMVI melanoma
[20] = tested on: SK-MEL-28 melanoma

Measured: growth

O=C1Cc2c(sc3c(F)cccc23)C(c2ccccc2[N+](=O)[O-])N1 (stereo not given)
inactive: [1] 107% | [2] 97.1% | [3] 94.5% | [4] 84.9% | [5] 125% | [6] 93.8% | [7] 101% | [8] 89.4% | [9] 120% | [10] 101% | [11] 110% | [12] 112% | [13] 90% | [14] 100% | [15] 85.2% | [16] 100% | [17] 97.3% | [18] 87.2% | [19] 97.7% | [20] 120%

CC1Cc2c(Cl)ncnc2N(C)c2ccc(Cl)cc21 (stereo not given)
inactive: [1] 40.9% | [2] 14.7% | [3] 22.6% | [6] 18.8% | [7] 20.2% | [8] 28.1% | [10] 11.1% | [13] 50.1% | [14] 25.2% | [15] 18.8% | [16] 13.9% | [18] 11.8% | [20] 20.6%
active: [4] -39.8% | [5] 0.883% | [9] 4.86% | [11] 6.68% | [12] -0.897% | [17] -86.9% | [19] -69.3%

Cc1nc(Cl)cc(N(c2cc(Cl)nc(C)n2)c2ncc(C(=O)Nc3c(C)cccc3Cl)s2)n1
inactive: [1] 76.5% | [3] 62.5% | [4] 24% | [6] 47% | [7] 50.4% | [8] 38.9% | [9] 79.6% | [10] 79.6% | [11] 59.4% | [12] 20.4% | [14] 72.9% | [15] 54.6% | [16] 32.4% | [17] 46.2% | [18] 53.3% | [19] 14.2% | [20] 78%
active: [2] 6.72% | [5] 3.03% | [13] -30.3%

O=C(NCCCNC(=O)OCc1ccc2c(Br)cc(Br)c(O)c2n1)OCc1ccc2c(Br)cc(Br)c(O)c2n1
inactive: [6] 10.3% | [7] 20% | [14] 44.6%
active: [1] -80.8% | [2] 3.3% | [3] -87.8% | [4] -68.5% | [5] -93.3% | [8] -96.8% | [9] -37.5% | [10] -65.8% | [11] -34.4% | [12] -73% | [13] -87.6% | [15] -70.4% | [16] -25.5% | [17] -77.7% | [18] -87.1% | [19] -92% | [20] -75.9%

CC[C@]1(O)CC2CN(CCc3c([nH]c4ccccc34)[C@@](C(=O)OC)(c3cc4c(cc3OC)N(C=O)[C@H]3[C@@](O)(C(=O)OC)[C@H](OC(C)=O)[C@]5(CC)C=CCN6CC[C@]43[C@@H]65)C2)C1 (stereo not given in full)
active: [1] -46.8% | [4] -31.3% | [6] 3.28% | [7] 6.3% | [8] 5.55% | [10] 4.87% | [12] 4.12% | [15] 8.14% | [17] -38%
inactive: [2] 14.7% | [3] 54.7% | [5] 65.2% | [9] 53.8% | [11] 16% | [13] 38.7% | [14] 43.8% | [16] 35.1% | [18] 35.6% | [19] 26% | [20] 61%

O=C(CCCSc1nc(-c2ccccc2)cc(-c2ccccc2)n1)NO
active: [2] 6.51% | [3] 7.62% | [5] -21.7% | [6] 0.164% | [7] 4.39% | [8] 6.64% | [9] -2.82% | [10] 5.46% | [12] 2.72% | [13] 9.8% | [15] -13.2% | [17] -17.3% | [18] -20.9% | [19] -25.3%
inactive: [1] 13.3% | [4] 19.8% | [11] 20.4% | [14] 21.6% | [16] 26.2% | [20] 26%

COC(=O)C(=Cc1ccccc1[N+](=O)[O-])C(=O)OC
inactive: [3] 25.2% | [4] 48% | [7] 97.1% | [8] 58.1% | [9] 57.1% | [10] 32% | [11] 19.8% | [12] 21.3% | [13] 33.5% | [14] 88.9% | [15] 23.7% | [16] 40.4% | [17] 49.1% | [18] 19.6% | [19] 10.7% | [20] 36.4%
active: [1] -45.6% | [2] -12% | [5] -29.1% | [6] 0.377%

CNc1cc(C(=O)O)nc(NC)n1
inactive: [1] 103% | [2] 101% | [3] 95.6% | [4] 93.1% | [5] 96% | [6] 100% | [7] 100% | [8] 94.6% | [9] 94.4% | [10] 92.7% | [11] 96.4% | [12] 104% | [13] 90.9% | [14] 92.5% | [15] 99.8% | [16] 94.9% | [17] 96.7% | [18] 97.8% | [19] 99.8% | [20] 92.7%

COc1cccc(-c2[nH]c(=S)ncc2C(=O)c2ccccc2)c1
inactive: [1] 98.4% | [2] 35% | [3] 71% | [4] 99.3% | [5] 90.6% | [6] 90% | [7] 68.6% | [8] 84.9% | [9] 97.3% | [10] 61.9% | [11] 50.8% | [12] 46.8% | [13] 66.6% | [14] 82.9% | [15] 85% | [16] 91.6% | [17] 83.2% | [18] 74.3% | [19] 72.4% | [20] 81.4%

Cc1ccc2c(c1)C(C)Cc1c(Cl)ncnc1N2C (stereo not given)
inactive: [1] 79.8% | [2] 30.9% | [3] 14.6% | [6] 22.6% | [7] 18.4% | [8] 29% | [9] 20.1% | [10] 15.1% | [13] 50.3% | [14] 30.4% | [15] 17.9% | [16] 14.1% | [20] 27.1%
active: [4] -31.9% | [5] 4.04% | [11] 8.93% | [12] -8.76% | [17] -86.7% | [18] 7.38% | [19] -58.1%

O=C1NC(=O)c2cc([N+](=O)[O-])cc3cccc1c23
inactive: [1] 106% | [2] 131% | [3] 107% | [4] 100% | [5] 98.2% | [6] 98% | [7] 114% | [8] 105% | [9] 76.7% | [10] 93.3% | [11] 95.2% | [12] 102% | [13] 90.2% | [14] 100% | [15] 82.3% | [16] 78.8% | [17] 101% | [18] 87% | [19] 81.5% | [20] 108%

O=C(Nc1ccc(CN2CCOCC2)c(C(F)(F)F)c1)c1nc2ccc3[nH]ncc3c2c2c1CCCC2
inactive: [1] 104% | [2] 82.8% | [3] 106% | [4] 95.9% | [5] 99.7% | [6] 103% | [7] 97.7% | [8] 99.1% | [9] 88.9% | [10] 91.6% | [11] 82.4% | [12] 74.8% | [13] 128% | [14] 98.4% | [15] 92% | [16] 66.2% | [17] 102% | [18] 79.2% | [19] 90.5% | [20] 103%

O=C(O)c1cn(C2CC2)c2cc(N3CCN(Cc4cc(Cl)ccc4O)CC3)c(F)cc2c1=O
inactive: [1] 95.2% | [2] 46.5% | [3] 80.7% | [4] 71.3% | [5] 60.2% | [6] 75.8% | [7] 34.3% | [8] 74% | [9] 80.7% | [10] 59.2% | [11] 45.7% | [12] 44.9% | [13] 67.6% | [14] 60.2% | [15] 36.6% | [16] 54.7% | [17] 58.8% | [18] 54.9% | [19] 57.1% | [20] 71.7%

O=[N+]([O-])c1cc([N+](=O)[O-])c(C(F)(F)F)cc1NN=C(c1ccc(O)cc1)c1ccc(O)cc1
inactive: [1] 114% | [2] 103% | [3] 117% | [4] 83.2% | [6] 88% | [7] 110% | [11] 13.7% | [12] 91.6% | [13] 92.7% | [15] 26.2% | [16] 51.1% | [18] 60.6% | [19] 14% | [20] 94.8%
active: [5] -57.8% | [8] -64.7% | [9] -61% | [10] -47.8% | [14] -4.43% | [17] -96.7%

O=C(O)CC1CCCCC1c1ccccc1 (stereo not given)
inactive: [1] 117% | [2] 109% | [3] 112% | [4] 116% | [5] 106% | [6] 109% | [7] 100% | [8] 91.9% | [9] 112% | [10] 97.2% | [11] 97.8% | [12] 101% | [13] 106% | [14] 106% | [15] 105% | [16] 90% | [17] 105% | [18] 102% | [19] 103% | [20] 119%
